Compounds with a hit are over-represented: about 0.97% of the library has one in this group of screens.
TcdB GH inh – blocks C. difficile toxin B glycohydrolase activity | P18177 | TcdB glycohydrolase enzymatic assay, plate reader | inhibition, % at 9.99 µM | 350,000 compounds, 0.24% hits; in the data active = inhibition above about 10%
RecA intein inh – Mtb RecA intein splicing inhibition; 290,000 compounds, 0.75% hits; inhibition, % (no concentration beside the values); AID 2221; cell-free RecA intein splicing, fluorescence; in the data active = inhibition above about 30%;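 note: 0% = vehicle wells and 100% = reference inhibitor control wells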
MazEF act – increases E. coli MazEF RNase cleavage of RNA. P0AE70. FAM/BHQ RNA-DNA oligo cleavage fluorescence, 5 h. activation, % at 20 µM. 350,000 compounds, 0.32% hits; in the data active = activation above about 50%
Mtb betalactam – beta-lactam sensitization of Mtb H37Rv; M. tuberculosis H37Rv growth with meropenem, percent inhibition; inhibition, % at 25 µM; 330,000 compounds, 0.27% hits; call rule not given here;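 note: growth measured after seven days incubation then overnight dye step; 0% = bacteria only wells and 100% = bacteria with antibiotic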
Mtb UGM inh – inhibitors of M. tuberculosis UDP-galactopyranose mutase | purified UGM, fluorescence polarization probe displacement | inhibition, % at 10 µM | 320,000 compounds, 0.06% hits | AID 504406; in the data active = inhibition above about 10%, passing the limit was not always enough
Rv3671c inh – Rv3671c (M. tuberculosis) protease inhibition; P9WHR9; inhibition, % at 5.96 µM; 320,000 compounds, 0.048% hits; AID 2606; in the data active = inhibition above about 38%;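 note: extracellular domain of Rv3671c used as enzyme; 0% = enzyme with DMSO and 100% = no enzyme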
* hit, by the source's call; nt = no result shown; + = active, no number; ! = not confirmed by another sample.

SMILES	TcdB GH inh	RecA intein inh	MazEF act	Mtb betalactam	Mtb UGM inh	Rv3671c inh
CN(C)CC(=O)N[C@@H]1CC[C@@H](CCNC(=O)C2CCCCC2)O[C@@H]1CO	0	nt	nt	nt	nt	nt
COCC(=O)N(C)C[C@@H]1Oc2cc(Br)ccc2S(=O)(=O)N([C@@H](C)CO)C[C@@H]1C	-2	nt	nt	nt	nt	nt
CCCC(=O)Nc1ccc2c(c1)OC[C@@H](C)N(CC1CCCC1)C[C@H](C)[C@@H](OC)CN(C)C2=O	0	nt	nt	nt	nt	nt
O=C(COc1ccc2c3c(c(=O)oc2c1)CCC3)c1ccc2c(c1)OCO2	0	-1	125*	1	2	-5
Cc1ccc(C2=NC(C)(C)N=C2SCC(=O)Nc2ccc(Cl)cc2)cc1	nt	nt	-1	57	2	-7
CN1C(=O)C(c2nnc(Nc3cccc4ccccc34)s2)C2CC1(C)Oc1ccccc12 (configuration not stated)	11*	nt	7	-5	-2	-9
CCCN1[C@@H]2c3ccc(-c4cccnc4)c(=O)n3C[C@@H]2[C@@H](CO)[C@@H]1C(=O)NC1CCC1	0	nt	nt	nt	nt	nt
Cc1cccc(C(=O)NC2C(=O)NNC2c2ccc(Cl)cc2)c1 (configuration not stated)	-10	92*	10	7	-1	-26
O=C(Nc1ccc(Cl)c(C(F)(F)F)c1)NC1CC2CCCC(C1)N2Cc1ccccc1 (configuration not stated)	4	12	159*	99	-1	-13
COc1ccc(CN2CCNC(=O)C2CC(=O)N(C)Cc2nccs2)c(OC)c1 (configuration not stated)	-1	1	4	6	1	2
Cc1cc(Sc2nnc(/N=C/N(C)C)s2)c2ccccc2n1	1	36*	2	90	0	3
Cc1ccccc1-c1ccc([C@@H]2[C@H]3CN(S(C)(=O)=O)CC(=O)N3[C@H]2CO)cc1	1	nt	nt	nt	nt	nt
O=c1oc(-c2ccccc2)cc(Cl)c1Cl	0	47*	27	87	0	-12
CC/C(=N/Nc1cccc(C)c1)c1cnnc(SC)n1	nt	-4	287*	-2	1	-17
CCc1ccccc1NC(=O)CN1CCN(CC(=O)NCc2ccc(Cl)cc2)CC1	14*	nt	5	3	0	0
Nc1ccc(N=Nc2ccc(O)cc2)c(N)n1	20*	nt	-7	nt	nt	nt
O=C(Nc1ncccn1)c1ccc([N+](=O)[O-])o1	0	-462	91*	1	0	2
Cc1ccc2nc3cc([N+](=O)[O-])cc([N+](=O)[O-])c3cc2c1	0	nt	354*	nt	nt	nt
Cc1cc(NS(=O)(=O)c2ccc(C(C)C)cc2)no1	-1	3	-2	13	4	5
Cc1noc(C)c1NC(=O)N(C)C[C@@H]1Oc2ccc(NC(=O)C3CCCCC3)cc2C(=O)N([C@@H](C)CO)C[C@H]1C	13*!	nt	7	-1	-1	3
COc1ccc(NC(=O)N[C@@H]2CC[C@@H](CCNC(=O)c3cc(Cl)cc(Cl)c3)O[C@H]2CO)cc1	1	nt	nt	nt	nt	nt
CCO[C@H]1OC(C(=O)NCc2nc3ccccc3[nH]2)=C[C@@H](c2coc3ccccc3c2=O)[C@@H]1CCCO	0	nt	nt	nt	nt	nt
COc1ccc(CN2CCNC(=O)C2CC(=O)N(C)Cc2ccncn2)c(OC)c1 (configuration not stated)	0	31*	-1	4	-2	0
COc1ccc(-c2ccc(OC)c([C@H]3[C@@H]4C=CCC[C@@]4(C)C(=O)N3Cc3ccccc3)c2)cc1OC	0	9	-4	95	5	-14
Cc1ccc(-n2nc(C)c(NC(=O)CCl)c2C)cc1C	nt	42*	-3	97	1	1
SMILES	TcdB GH inh	RecA intein inh	MazEF act	Mtb betalactam	Mtb UGM inh	Rv3671c inh
C[C@@H]1CN([C@H](C)CO)C(=O)c2cc(NS(=O)(=O)c3ccc(F)cc3)ccc2O[C@H]1CN(C)CC1CCCCC1	0	nt	nt	nt	nt	nt
N#Cc1ncc(-c2ccc3c(c2)OCCOCCOCCOCCO3)nc1C#N	nt	36*	0	100	1	-13
c1ccc(OCc2cc(-c3ccccc3)no2)cc1	1	11	2	1	0	-3
Cc1ccn(CCC(=O)NC2CC(C)(C)Cc3c2cnn3-c2ccccc2C)n1 (configuration not stated)	10*	-5	1	-1	-3	2
CCc1nc(C)cn1S(=O)(=O)c1ccc([N+](=O)[O-])cc1	0	-1	-2	2	0	4
COc1ccc(S(=O)(=O)Nc2ccc3c(c2)OC[C@H](C)NC[C@H](C)[C@@H](OC)CN(C)C3=O)cc1	1	nt	nt	nt	nt	nt
COc1cccc(C(=O)OCC(=O)Nc2cc(C)on2)c1OC	10*	nt	9	3	1	9
COc1ccccc1Oc1cc(C#N)c(C#N)cc1-n1nnc2ccccc21	nt	42*	0	11	-1	4
CCOn1c(=O)c(-c2cc3ccccc3o2)[n+]([O-])c2ccccc21	1	-49	741*	-4	3	4
CCOC(=O)Nc1ccc(OC(=O)Oc2ccc(NC(=O)OCC)cc2)cc1	12*	nt	9	nt	nt	nt
Oc1ccc(Cl)cc1/C=C/c1ccc2cccc(O)c2n1	2	-1	60*	nt	nt	nt
C[C@@H]1CN([C@@H](C)CO)C(=O)c2cc(NC(=O)c3ccncc3)ccc2O[C@H]1CN(C)C(=O)Nc1ccc(F)cc1	0	nt	nt	nt	nt	nt
C[C@@H]1CN([C@H](C)CO)C(=O)Cc2cc(NC(=O)NC3CCCCC3)ccc2O[C@H]1CN(C)C(=O)Nc1ccc(C(F)(F)F)cc1	0	nt	nt	nt	nt	nt
COc1ccc(-c2ccc3c(c2)[C@H]2[C@H](CCN2C(=O)CN2CCOCC2)[C@@H](CO)N3)cc1	15*	nt	nt	nt	nt	nt
Cc1cc(C)cc(N=C2NC(=O)CS2)c1	13*	-1	1	-4	1	-2
COc1ccc(OC)c(NC(=O)Nc2c(O)ccc3ccccc23)c1	-8	-1	-4	-1	2	-5
C[C@@H]1CN([C@H](C)CO)C(=O)c2cccc(NC(=O)C3CC3)c2O[C@H]1CN(C)C(=O)Nc1cccc2ccccc12	0	nt	nt	nt	nt	nt
Cc1ccc(C)c(CN2C(=O)COc3ccccc32)c1	0	2	-1	6	3	-2
CCOC(=O)c1c(NC(=O)CSc2nnc(-c3c[nH]c4ccccc34)n2C)sc2c1CCCC2	1	0	-13	-2	-2	0
CN(c1ccccc1)S(=O)(=O)c1ccc2ccccc2c1	1	9	-3	1	-3	1
CSc1nc(O)c(Nc2cccc(Cl)c2)c(=O)[nH]1	-31	76*	-11	-3	1	1
COc1ccc(Cl)cc1NC(=O)Cn1c(NCCO)nc2ccccc21	27*	11	7	10	0	10
COc1ccc(Nc2nc3cc(C)ccc3cc2C#N)c(OC)c1	1	-3	62*	-3	2	2
Cc1ccc(NC2=C/C(=N/S(=O)(=O)c3cccs3)c3ccccc3C2=O)cc1C	0	9	10	3	0	-1
Cc1ccccc1Nc1nc(N)nc(CCl)n1	0	2	-2	100	-1	2

High-throughput results as filed in PubChem BioAssay.
